# Screen size: about 1,500 compounds; about 1,400 (93%) were called active. How the calls were made is not given here. The set was probably picked from earlier hits. The list is a sample of the results. Entries with a potency or affinity are not part of this list.
# Assay: viability of HCT116 lacking mutant beta-catenin – cell-based, human colon tumor, dose response (AID 1045)
# Conditions: HCT116 beta-catenin knockout viability, CellTiter-Glo, 60 h; series mostly up to 30 µM; viability: at the top concentration
row,Compound,viability
1,CCCNC(=O)OC[C@H]1O[C@H](CCO/N=C/[C@@H](NS(=O)(=O)c2ccc(C)cc2)[C@H](C)/C=C/CC(=O)OC)C=C[C@@H]1Oc1ccc(OC)cc1,90.3% (inactive)
2,O=C(Nc1ccccc1Cl)NC1(C(=O)N2CCCC2)CCCCC1,94.7% (inactive)
3,Cc1ccc(C(=O)c2coc3c2C(=O)C(=O)c2ccccc2-3)cc1,91.4% (inactive)
4,CCCC(=O)Nc1sc2c(c1C#N)CCCCC2,98.2% (inactive)
5,CCN1CCN(Cc2ccc(OCc3ccccc3)cc2)CC1,86.3% (inactive)
6,S=C(NCCc1ccc(Cl)cc1)Nc1ccc(Cl)cc1Cl,84.2% (inactive)
7,O=C(Nc1cccc(C(F)(F)F)c1)NC1CCCCC1,93.5% (inactive)
8,C=C1C(O)C[C@H]2C(=C)CCC3[C@H](OC(=O)[C@]3(O)CO)[C@@H]12 (stereo not given in full),103% (inactive)
9,Cc1ccc2cc3cc(C(=O)NCc4ccc5c(c4)OCO5)oc3nc2c1,90.1% (inactive)
10,Nc1nnc(SCc2ccc(Cl)cc2)s1,91.9% (inactive)
11,O=C(NC(=S)Nc1ccc2c(c1)OCO2)c1ccc(Cl)cc1,87.5% (inactive)
12,COC(=O)CN1C(C)=Nc2ccc(Br)cc2C1c1ccccc1 (stereo not given),91.8% (inactive)
13,COC(=O)C1=C(C)N(Cc2ccco2)C(=O)N[C@@H]1c1cccc(C(F)(F)F)c1,83% (inactive)
14,CCN1CCN(c2cc(C)c3cc(NC(=O)c4ccc5c(c4)OCO5)ccc3n2)CC1,87.7% (inactive)
15,CCN(CC)S(=O)(=O)c1ccc(NC2CCCc3ccccc32)nc1 (stereo not given),83.6% (inactive)
16,COc1ccc(-c2cc(C(F)(F)F)nc(S(C)(=O)=O)n2)cc1OC,81.2% (inactive)
17,O=C(Nc1cccc(-c2nnc(-c3ccccc3)o2)c1)C1CCCCC1,95.4% (inactive)
18,Cc1ccccc1NC(=O)c1ccc2c(c1)OCCO2,88.1% (inactive)
19,CSc1n[nH]c(NCc2cccs2)n1,102% (inactive)
20,Cc1cc(C)n(C(=O)CNc2ccc(C)c(C)c2)n1,91.1% (inactive)
21,CCCC/C(C)=N\NC(=O)CNS(=O)(=O)c1ccc([N+](=O)[O-])cc1,97.5% (inactive)
22,COc1ccc(-n2c(O)c(/C=N/NS(=O)(=O)c3ccc(C)cc3)c3ccccc3c2=O)cc1OC,80.6% (inactive)
23,COCCN1C(=O)c2oc3ccccc3c(=O)c2C1c1ccc(OC)c(OC)c1 (stereo not given),89.8% (inactive)
24,O=C(Nc1cccc(C(F)(F)F)c1)/C(=C\c1ccco1)NC(=O)c1cccs1,82% (inactive)
25,O=C(Nc1ccc(-c2nc3ccccc3o2)cc1)c1cccnc1,103% (inactive)
26,O=C(NCc1ccco1)C1CCN(S(=O)(=O)Cc2ccccc2)CC1,98.3% (inactive)
27,CCOC(=O)c1c(-c2ccc(C)cc2)csc1NC(=O)/C(C#N)=C/c1ccc(O)c(OC)c1,90.9% (inactive)
28,Cc1ccc(C(=O)NCCc2nnc(SCC(=O)Nc3nc(-c4ccccc4)cs3)n2C)cc1,92.9% (inactive)
29,CCn1c(Cc2ccc(OC)cc2)nnc1SCC(=O)Nc1cccc(C(=O)OC)c1,103% (inactive)
30,COc1ccc(-c2cc(C(F)F)n3ncc(C(=O)n4ccnc4C)c3n2)cc1,86.4% (inactive)
